Screening results as filed in PubChem.
An excerpt weighted towards active compounds, which were near 3.5% of everything screened.
Myeloid diff MLP: promotes myeloid progenitor differentiation | ER-HoxA9 myeloid progenitors, lysozyme-GFP differentiation, flow cytometry | calls only at 10 µM | 1% of 360,000 active | AID 624256;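 active means normalized GFP-positive differentiation at or above the plate's own cutoff, the solvent-only control mean plus 3 SD; inconclusive means no clear call, values can overlap the other calls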;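 further: cells exposed to compound for four days before flow analysis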
M1 ag: agonists of human M1 muscarinic receptor. P11229. CHO-K1 hM1, Fluo-8 calcium fluorescence, agonist mode; 0% DMSO, 100% acetylcholine EC100. activation, % at 3 µM. 0.33% of 360,000 active;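 active means activation above the run's mean compound activation plus 3 SD, cut at about 16% in these data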;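 further: peak over basal fluorescence ratio within a 140 s kinetic read after compound addition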
SKN-1 inh: blocks SKN-1 activity in C. elegans; 0.49% of 360,000 active; inhibition, % at 21.8 µM; C. elegans VP596 Pgst-4::GFP/RFP ratio, acrylamide-induced, 24 h;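 active means interference check ratio from 0.5 to 1.5 plus GFP to RFP signal ratio inhibition reaching or exceeding a fixed threshold, cut at about 30% in these data, passing the limit was not always enough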
CHRM1 antagonist: human CHRM1 antagonism. 1.3% of 360,000 active. CHO-K1 hM1, Fluo-8 calcium fluorescence, ACh EC80 antagonist. inhibition, % at 3 µM. P11229;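 active means percent inhibition above its own plate's cutoff, namely the mean of that plate's compound wells plus 3 SD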;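 further: peak over basal fluorescence ratio during 140 s after agonist addition; 0% = ACh EC80 plus DMSO and 100% = DMSO alone without agonist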
ATG4B inhibitor: ATG4B (human) cysteine protease inhibition | Q9Y4P1 | ATG4B cleavage of LC3-PLA2, NBD-HPC fluorescence, 1 h | inhibition, % at 8.33 µM | 0.51% of 340,000 active; in the data active means inhibition above about 40%
Target sequence (Q9Y4P1 whole entry, looked up): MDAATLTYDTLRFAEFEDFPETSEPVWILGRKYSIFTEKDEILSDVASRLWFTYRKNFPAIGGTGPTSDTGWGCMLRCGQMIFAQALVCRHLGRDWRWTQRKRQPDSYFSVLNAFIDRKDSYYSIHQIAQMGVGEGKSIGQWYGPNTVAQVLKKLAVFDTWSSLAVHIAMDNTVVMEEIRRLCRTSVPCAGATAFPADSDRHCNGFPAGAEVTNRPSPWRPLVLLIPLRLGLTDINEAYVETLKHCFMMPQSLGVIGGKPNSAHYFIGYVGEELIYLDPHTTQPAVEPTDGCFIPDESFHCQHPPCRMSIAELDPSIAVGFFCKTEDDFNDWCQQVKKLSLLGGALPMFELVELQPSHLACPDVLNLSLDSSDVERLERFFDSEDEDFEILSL
CHRM1 PAM: potentiates human M1 receptor response to acetylcholine; activation, % at 3 µM; CHO-K1 hM1, Fluo-8 calcium fluorescence, ACh EC20; 0% = ACh EC20, 100% = maximal ACh; P11229; 0.088% of 360,000 active; in the data active means activation above about 19%, passing the limit was not always enough
The depositor's hits bear a star; i = inactive; ? = inconclusive; . = no result shown; + = active, no number.

SMILES | Myeloid diff MLP | M1 ag | SKN-1 inh | CHRM1 antagonist | ATG4B inhibitor | CHRM1 PAM
Cc1ccc(Nc2nc(Cl)c(C=O)s2)cc1Cl | + | 0.2 | 10.6 | 7.5 | 5.7 | -3.1
Cc1ccc(C)c(NC(=O)C(NCC(C)(C)N2CCOCC2)c2ccccc2)c1 (stereo not given) | i | -8.0 | 11.7 | 92.3* | 8.8 | -27.4
CC(=O)c1ccc(N2CCN(C(=S)Nc3ccccc3C(F)(F)F)CC2)cc1 | i | -9.5 | 0.5 | 4.7 | -9.8 | 2.6
C/C(=C\c1ccccc1)C(=O)Nc1ccc(Cl)cn1 | i | -8.7 | 26.7 | 31.4* | 9.1 | -8.7
CCOCCn1ccc2c(OCC(=O)Nc3ccc(OC)cc3OC)cccc2c1=O | + | -6.0 | -3.8 | -13.3 | -8.0 | 3.8
CCOc1ccc(NCc2cccn2-c2nnc(N3CCC(C(=O)NCCCN4CC(C)CC(C)C4)CC3)s2)cc1 (stereo not given) | i | -6.2 | 8.2 | 97.9* | 9.0 | -22.9
O=C(CN1C(=O)NC2(CCCC2)C1=O)NCCc1ccc(Cl)cc1Cl | i | -3.1 | 6.2 | -5.0 | -6.3 | 5.5
Cc1[nH]c2ccccc2c1/C=N/Nc1ccc([N+](=O)[O-])cc1 | + | 16.0* | 4.7 | 35.0* | 3.8 | -10.4
COc1ccc(N2CCN(C(=O)C(=O)c3cn(CC(=O)N4CCCCCC4)c4ccccc34)CC2)cc1 | + | -2.2 | -8.7 | 8.8 | -5.2 | 2.0
CN1CCN(S(=O)(=O)c2cccc(C(=O)Nc3cc(C(F)(F)F)ccc3N3CCCCC3)c2)CC1 | + | -4.9 | 10.3 | 5.6 | 4.4 | -2.6
CCN1/C(=C2/SC(=S)NC2=O)Sc2ccccc21 | i | -6.2 | 1.6 | -1.9 | 0.8 | 11.0
COC(=O)C1CCN(S(=O)(=O)c2cn(C)c(=O)n(C)c2=O)CC1 | i | -1.5 | -1.9 | -9.8 | -3.1 | 3.5
CCCCOc1ccc(C(=O)NCC(=O)NC(C)CCc2ccccc2)cc1 (stereo not given) | + | -5.3 | 7.0 | 2.7 | 5.0 | -0.5
CCc1nc2ccc(C(=O)N3CCN(c4ccccc4)CC3)cc2nc1CC | i | -5.8 | 2.3 | -1.6 | -1.5 | -0.9
CC(=O)Nc1cccc(-c2ccnc3c2CC(C)(C(=O)Nc2ccc(Cl)cc2)O3)c1 (stereo not given) | ? | 4.2 | -1.5 | -10.1 | . | 12.6
Cc1ccccc1-c1nc(-c2ccc(Br)o2)no1 | i | -1.2 | 46.1* | -15.1 | 14.8 | 10.6
CN(N=Nc1cccc([N+](=O)[O-])c1)c1ccccc1 | i | -1.7 | 48.0* | -14.7 | -2.5 | 8.7
Clc1ccc(-c2csc(-c3cccnc3)n2)s1 | i | 0.5 | 91.9* | -9.9 | 2.2 | 13.4
Brc1ccc2oc(-c3ccn[nH]3)cc2c1 | i | -2.4 | 38.5* | -4.7 | -9.8 | 4.7
O=C(NC1CCC(O)CC1)c1ccc2c(c1)S(=O)(=O)N=C1CCCCCN12 (stereo not given) | i | -1.8 | 3.7 | -6.1 | -9.2 | 4.6
CCOc1ccc(S(=O)(=O)N(CC(=O)N/N=C/c2ccc(-c3ccc([N+](=O)[O-])cc3)o2)c2ccccc2)cc1 | + | -1.8 | 17.5 | -1.0 | -4.6 | 1.1
CCOC(=O)c1cnc2c(CC)cccc2c1NCCN1CCOCC1 | i | -9.2 | 10.0 | 64.1* | -5.1 | -26.5
CC1CN(C(=O)COC(=O)c2ccc(O)cc2)CC(C)O1 (stereo not given) | i | -0.2 | -14.6 | -10.6 | 2.3 | 17.3
Cc1ccc([C@H]2C[C@H](O)[C@@H](n3cc(COC(=O)c4ccccc4)nn3)CN2Cc2cccs2)cc1 | i | -2.0 | 8.1 | -3.0 | . | 0.4
COc1cccc(/C=C2\SC(=S)N(c3cccnc3)C2=O)c1OC | i | -1.5 | -12.0 | -8.3 | -4.7 | 10.3
SMILES | Myeloid diff MLP | M1 ag | SKN-1 inh | CHRM1 antagonist | ATG4B inhibitor | CHRM1 PAM
CC1CN(S(=O)(=O)c2cccc(C(=O)OCC(=O)c3cccs3)c2)CC(C)O1 (stereo not given) | i | -2.7 | -4.9 | -14.7 | -10.5 | 9.5
COc1cccc(NC(=S)N(CCc2c(C)[nH]c3ccc(C)cc23)Cc2cccs2)c1 | i | -1.9 | 0.6 | -4.5 | -10.7 | 4.5
Cc1ccc(CO/N=C\Cc2snc(Sc3ncc(C(F)(F)F)cc3Cl)c2C#N)cc1 | + | 1.0 | 8.0 | -19.5 | 4.8 | 12.0
CCOC(=O)C1CCCN(C2CC(=O)N(c3ccc(NC(C)=O)cc3)C2=O)C1 (stereo not given) | i | 36.2* | -3.6 | 5.8 | 2.0 | -12.0
CCOC(=O)C1CCN(S(=O)(=O)c2ccc(C(C)=O)cc2)CC1 | i | -3.6 | 9.8 | 0.5 | -2.1 | 4.0
COc1ccccc1C(=O)Nc1ccc2c(c1)nc(CCNC(=O)c1ccccc1)n2C | ? | -3.7 | 42.3* | -9.6 | -13.9 | -2.9
O=C(CN1C(=O)NC2(CCOc3ccccc32)C1=O)NCCc1ccc(F)cc1 (stereo not given) | i | -1.4 | 6.4 | 5.2 | -0.8 | -1.1
COc1ccc2cc(CN(CC3CCCO3)S(=O)(=O)c3ccc(C(C)=O)cc3)c(=O)[nH]c2c1 (stereo not given) | + | 2.2 | -3.3 | -5.9 | -12.2 | 10.9
CCn1cc(C(=O)NCc2ccco2)c(=O)c2cc(S(=O)(=O)N3CC(C)CC(C)C3)ccc21 (stereo not given) | + | -5.2 | 6.7 | 0.8 | 0.1 | 0.1
Cc1cc(C)[n+](-c2ccc(C(C)C)cc2)c2[nH]c(=O)[nH]c(=O)c12 | i | -10.0 | 7.4 | 55.1* | 3.4 | -21.6
CSc1ccccc1OCc1cc(C(=O)N2CCC(c3ccncc3)CC2)no1 | i | -2.0 | 2.4 | 41.1* | . | -16.4
O=C(CN1CCN(c2ccc(O)cc2)CC1)Nc1ccc(S(=O)(=O)N2CCCC2)cc1 | i | -7.8 | 5.8 | -0.8 | -2.9 | 2.0
COc1ccccc1CNC(=O)c1cc(S(=O)(=O)N2CCN(c3ccccc3)CC2)ccc1Cl | i | 0.9 | 8.1 | -9.1 | 9.7 | 7.5
COc1ccc(C(=O)Nc2cccc(S(=O)(=O)N3CCCC3)c2)cc1S(=O)(=O)N1CCOCC1 | i | -7.2 | 7.1 | 43.1* | -10.6 | -24.3
CCn1cc(S(=O)(=O)CC(=O)Nc2cc(C)on2)c2ccccc21 | i | -0.8 | -12.0 | 17.5 | -8.2 | -4.5
CC(OC(=O)CC1CCCCC1)C(=O)Nc1ccc(S(N)(=O)=O)cc1 (stereo not given) | i | 1.3 | 8.3 | -17.4 | -10.1 | 7.3
Cc1cc(/C=C2\SC(=S)NC2=O)c(C)n1C | + | 1.2 | 19.8 | -22.3 | 12.6 | 4.2
Cc1sc2nc(CN3CCCCC3)nc(Cl)c2c1C | + | -9.8 | 9.5 | -7.4 | -2.3 | 2.1
CCN(CC)C1CCN(C(=O)c2cc(COc3cccc4cccnc34)on2)C1 (stereo not given) | i | -0.7 | 6.1 | 73.2* | -2.7 | -21.2
CC1CCN(C(=O)CNC(=O)c2ccc(Cl)cc2Cl)CC1 | i | 1.4 | 2.0 | -23.3 | 0.3 | 21.8*
CC(Cl)C(=O)N1c2ccccc2CCc2ccccc21 (stereo not given) | i | -9.8 | 2.4 | -10.5 | -2.7 | 4.5
COc1ccc(C(CNC(=O)c2ccc(N3CCCC3=O)cc2)N2CCCC2)cc1 (stereo not given) | i | -7.2 | -3.3 | -4.5 | 2.1 | 3.2
CCc1noc(C)c1C(=O)Nc1cccc(S(=O)(=O)N(C)c2ccccc2)c1 | i | 0.6 | -13.7 | -5.4 | -19.8 | 3.0
Cc1cc(N2CCCCC2)nc2ccccc12 | i | -7.8 | 4.7 | 30.1 | -10.1 | -20.5
CCc1ccc(OC(=O)Cc2ccc(OC)c(S(=O)(=O)N3CCOCC3)c2)cc1 | i | -3.3 | 4.2 | -3.4 | -10.3 | 7.6
